In PubChem BioAssay AID624297 (National Center for Advancing Translational Sciences (NCATS), 2012):
Several values for one entry are separate records, joined by “and”; a condition that tells them apart may be missing. Equal values may be shown once. In all, about 340,000 compounds went through this assay and about 6,200 (1.8%) were called active. Roughly 10% stayed inconclusive and do not appear here. Calls come from the whole dose curve; as a rule, active = well fitted activation curve with a large enough effect; inconclusive = small, poorly fitted or top-dose-only effect; inactive = no such curve, though single readings can be large or run the other way. For the sample, actives were picked, then their nearest neighbours and some compounds at random.

Assay: A quantitative high throughput screen for small molecules that induce DNA re-replication in SW480 colon adenocarcinoma cells. For re-replication activation: % of control where 0% means no effect. Note: nearly all actives have a fitted effect of over 55% in size.
Conditions: Hoechst DNA content imaging, 48 h; series mostly up to 46.1 µM; re-replication activation: at the top concentration
Summary of the method: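 Hoechst fluorescence of nuclei (405 nm excitation, 500-530 nm emission) measured by plate-scanning imager after 48 hr compound exposure at 37 C; re-replication scored as increased number of nuclei with elevated intensity.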
Potency is the fitted concentration of half-maximal effect.

re-replication activation, inactive:
Cc1cc(N2CCCC2)ccc1NC(=O)COc1ccc(Cl)cc1 -5.98%
Cn1c(N)cc(=O)n(C)c1=S -5.87%
O=C1COc2ccc(C(=O)COC(=O)CCOc3ccccc3)cc2N1 -4.67%
COc1cccc(N2CCN(CC(=O)Nc3ccnn3C3CCCC3)CC2)c1 -0.518%
CN(C)C(=O)CCc1ccc2c3c([nH]c2c1)[C@]1(C)[C@@H](C(=O)N2CCOCC2)C[C@H](CC(=O)NCCc2ccccn2)C(=O)N1CC3 2.59%
Oc1ccccc1C=NC1CCCCC1N=Cc1ccccc1O (centres undefined) 0.236%
COC(=O)Cc1csc(Nc2c(C)n(C)n(-c3ccccc3)c2=O)n1 -10.6%
O=C(COC(=O)Cc1ccc([N+](=O)[O-])cc1)NC1CCCCCC1 -5.69%
O=C(COc1ccccc1F)Nc1nc(-c2ccccn2)cs1 1.18%
O=C(Nc1ccc(C2CC2(Cl)Cl)cc1)c1cccc([N+](=O)[O-])c1 (centres undefined) 13%
CC[C@]1(C(=O)OC)[C@H]2C(=O)N(Cc3ccccc3)C(=O)[C@H]2[C@H]2CN=C(SCc3ccc(Cl)cc3)N21 -1.04%
O=C(CC1SCCNC1=O)Nc1ccc(Cl)c(Cl)c1 (centres undefined) -3.76%
Cc1cccc(NC(=O)C2CCN(S(=O)(=O)c3cccc4cccnc34)CC2)c1 2.9%
COc1ccc2oc(N)nc2c1 -6.24%
Cc1ccc(S(=O)(=O)n2oc(=O)c(C3CCCCC3)c2N)cc1 0.714%
Cc1ccc(O)c(-c2cc(C(=O)NCc3ccccc3)[nH]n2)c1 -3.89%
CCC(=O)NC(Nc1nc2ccc(C)cc2s1)(C(=O)OC)C(F)(F)F (centres undefined) 2.72%
CC(C)C[C@H]1CN([C@@H](CC(C)C)CN2CCC[C@@H]2CN2C(=O)C(=O)NC[C@@H]2Cc2ccccc2)C(=O)C(=O)N1CCc1ccccc1 12.5%
CC1=Nn2c(nnc2-c2ccccc2)SC1 2.75%
COc1ccc(NC(=S)NC2CCS(=O)(=O)C2)cc1 (centres undefined) -4.58%
CCc1nnc(NC(=O)CCCSc2nc3ccccc3[nH]2)s1 -4.91%
COc1ccc2oc(=O)cc(-c3cc4ccccc4o3)c2c1 28.5%
COc1ccccc1N(CC(=O)Nc1c(C)n(C)n(-c2ccccc2)c1=O)S(=O)(=O)c1ccccc1 -8.42%
CC(=O)Nc1nonc1-c1nc2ccccc2n1Cc1ccccn1 -18.9%
Cc1ccc(S(=O)(=O)N2CCN(C(=O)c3cc(S(=O)(=O)N4CCOCC4)ccc3F)CC2)cc1 4.45%
N#CCc1ccc(OC(=O)c2cccnc2)cc1 -4.49%
O=C(CN1C(=O)/C(=C\c2ccccc2F)SC1=S)Nc1nc2ccccc2s1 -5.4%
O=C(C1CCN(Cc2ccc(Cl)cc2)CC1)N1CCN(Cc2ccc3c(c2)OCO3)CC1 6.33%
CC1CN(Cc2ccccc2)C(=S)NC1=O (centres undefined) -6.62%
CCC1([N+](=O)[O-])COC(c2ccc(C(C)C)cc2)OC1 (centres undefined) -14.6%
O=[N+]([O-])c1ccc(N=NNc2ccc([N+](=O)[O-])cc2)cc1 -1.61%
O=C(CN1CCN(S(=O)(=O)/C=C/c2ccccc2)CC1)NC(=O)NCc1ccco1 2.96%
CCCSc1ccc([C@H]2N[C@@](Cc3ccccc3)(C(=O)OC)[C@H]3C(=O)N(C)C(=O)[C@@H]23)cc1 2.68%
O=C(COc1ccc([N+](=O)[O-])cc1Cl)Nc1ccc2[nH]c(=O)[nH]c2c1 -3.8%
CCOc1cccc(SCc2noc(C(=O)NC(C)C)c2C(=O)O)c1 -7.12%
CCOc1cc(C=NNC(=O)CCCC(=O)NN=Cc2ccc(O)c(OCC)c2)ccc1O -6.49%
CC[C@]1(C(=O)OC)[C@H]2C(=O)N(Cc3ccccc3)C(=O)[C@H]2[C@H]2CN=C(SCc3ccccc3)N21 -6.22%
COc1cc(OC)cc(C(=O)NCC(=O)N2CCCCCCC2)c1 -20.2%
Cc1ccc(S(=O)(=O)NC[C@H]2O[C@@H](n3cnc4c(N)ncnc43)[C@H](O)[C@@H]2O)s1 -0.834%
O=C1OC(Cc2ccccc2)C(c2ccccc2)C1=O (centres undefined) -2.6%
O=[N+]([O-])c1ccc(Sc2n[nH]c(-c3ccco3)n2)nc1 -5.13%
CC(C)(C)c1ccc(C(=O)NCC(=O)OCN2C(=O)c3ccccc3C2=O)cc1 0.942%
Cc1ccn(CCC(=O)N2c3ccccc3CC2C)n1 (centres undefined) 3.35%
CC(C(=O)NC1CCS(=O)(=O)C1)N1C(=O)/C(=C/c2ccc(Cl)cc2)SC1=S (centres undefined) 0.287%
O=C(CC1SC(N2CCOCC2)=NC1=O)Nc1ccccc1F (centres undefined) -10.3%
CN(C)C(=O)CCc1ccc2c3c([nH]c2c1)[C@]1(CCc2ccccc2)[C@@H](C(=O)N2CCCCC2)C[C@H](CC(=O)NCCC2=CCCCC2)C(=O)N1CC3 -0.29%

Potency, active:
NS(=O)(=O)c1ccc(NC(=O)COC(=O)c2c3c(nc4ccccc24)/C(=C\c2ccc4c(c2)OCO4)CCC3)cc1 7.31 µM and 11.6 µM
O=[N+]([O-])c1ccccc1S(=O)(=O)Nc1cccc2cccnc12 13 µM
O=C1/C(=C\c2ccc(O)cc2)CCC1CNc1ccc(Cl)cc1 (centres undefined) 16.4 µM
O=C(CCl)Nc1ccc(Sc2ccc(NC(=O)CCl)cc2)cc1 4.61 µM
Cc1cc(-c2ccc(C)c(S(=O)(=O)NCCCN(Cc3ccccc3)C(C)C)c2)on1 18.4 µM
CN1C(=O)c2ccc(NC(=O)C3CCCCC3)cc2C1=O 16.4 µM
O=C1OCCN1C(=O)[C@H]1[C@H](c2ccc(F)cc2)C(c2ccccc2)=NN1c1ccc(Br)cc1 9.2 µM
C=CCn1c(SCc2c(C)noc2C)nc2sc3c(c2c1=O)CCC(C)C3 (centres undefined) 9.2 µM
N#Cc1c(-c2ccc(F)cc2)cc(C2CC2)nc1SCC(=O)c1cccs1 11.6 µM
CCCCCCCCCCOC(=O)Cn1c(COc2ccc(C)cc2)[n+](C)c2ccccc21 20.6 µM
CC(CN1CCCCC1)c1ccccc1 (centres undefined) 5.8 µM
Cc1nnc(NC(=O)CSc2nccn2-c2cccc(C)c2C)s1 8.2 µM
Cc1cc(C)nc(N/N=C/c2c(CO)cnc(C)c2O)n1 11.6 µM
